# In article PMC7862700, “An all-to-all approach to the identification of sequence-specific readers for epigenetic DNA modifications on cytosine”:
# How the values were obtained:
# Experiment in all cases: DAPPL (digital affinity profiling via proximity ligation, sequencing); 10 mM Tris-HCl pH 7.5, 50 mM NaCl, 1 mM DTT, 4% glycerol, room temperature, 30 min; GST-TFs on glutathione beads, 16-mer random dsDNA library, 0.1% formaldehyde crosslink after washing; high values mean tight binding
# FEV = biological target: T1, FEV (Homo sapiens, UniProt Q99581 1-238); details: protein: recombinant; tags: N-terminal GST; dsDNA, one strand shown
# T1 sequence: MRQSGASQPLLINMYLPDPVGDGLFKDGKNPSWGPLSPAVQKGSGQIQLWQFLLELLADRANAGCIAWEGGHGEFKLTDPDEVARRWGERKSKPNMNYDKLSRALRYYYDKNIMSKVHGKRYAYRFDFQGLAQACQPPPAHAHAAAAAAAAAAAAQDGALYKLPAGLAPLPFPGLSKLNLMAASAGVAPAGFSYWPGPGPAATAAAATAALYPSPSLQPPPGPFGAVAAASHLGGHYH
# How it was run: (§1)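 Pools of DNA-barcoded human transcription factors, expressed in yeast as GST fusions on glutathione beads and combined with a tag-only sample, were incubated with 200 nmole of a 16-mer random double-stranded DNA library. Incubation took 30 min at room temperature in Tris/NaCl/DTT/glycerol buffer and was followed by washing, 0.1% formaldehyde crosslinking, proximity ligation (BsaI/T4 ligase, 1 h, 37 °C), PCR amplification and sequencing on an Illumina NextSeq500. Binding signal is the ratio of a hexamer's read frequency for a factor to its frequency for the tag-only sample.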
# ETV5 = ETV5 (Homo sapiens, UniProt P41161 1-510); details: protein: recombinant; tags: N-terminal GST; dsDNA, one strand shown
# Sequence of ETV5 (P41161 whole entry): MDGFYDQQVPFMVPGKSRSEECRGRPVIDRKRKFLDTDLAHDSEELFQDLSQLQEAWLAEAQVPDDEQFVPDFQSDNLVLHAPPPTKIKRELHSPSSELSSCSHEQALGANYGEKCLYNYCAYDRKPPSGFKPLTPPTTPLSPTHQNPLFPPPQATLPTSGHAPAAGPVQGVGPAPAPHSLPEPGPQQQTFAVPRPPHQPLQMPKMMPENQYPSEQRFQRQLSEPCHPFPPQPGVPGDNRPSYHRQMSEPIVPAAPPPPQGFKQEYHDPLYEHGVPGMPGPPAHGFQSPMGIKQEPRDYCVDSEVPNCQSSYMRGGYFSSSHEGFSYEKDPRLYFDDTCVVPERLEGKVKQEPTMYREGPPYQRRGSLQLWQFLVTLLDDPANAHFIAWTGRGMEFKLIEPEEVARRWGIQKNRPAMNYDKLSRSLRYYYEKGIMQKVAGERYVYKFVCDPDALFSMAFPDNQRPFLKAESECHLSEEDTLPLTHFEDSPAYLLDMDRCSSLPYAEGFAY
# How it was run: as §1
# HSF1 = HSF1 (Homo sapiens, UniProt Q00613 1-529); details: protein: recombinant; tags: N-terminal GST; chain copies: 3; dsDNA, one strand shown
# Sequence of HSF1 (Q00613 whole entry): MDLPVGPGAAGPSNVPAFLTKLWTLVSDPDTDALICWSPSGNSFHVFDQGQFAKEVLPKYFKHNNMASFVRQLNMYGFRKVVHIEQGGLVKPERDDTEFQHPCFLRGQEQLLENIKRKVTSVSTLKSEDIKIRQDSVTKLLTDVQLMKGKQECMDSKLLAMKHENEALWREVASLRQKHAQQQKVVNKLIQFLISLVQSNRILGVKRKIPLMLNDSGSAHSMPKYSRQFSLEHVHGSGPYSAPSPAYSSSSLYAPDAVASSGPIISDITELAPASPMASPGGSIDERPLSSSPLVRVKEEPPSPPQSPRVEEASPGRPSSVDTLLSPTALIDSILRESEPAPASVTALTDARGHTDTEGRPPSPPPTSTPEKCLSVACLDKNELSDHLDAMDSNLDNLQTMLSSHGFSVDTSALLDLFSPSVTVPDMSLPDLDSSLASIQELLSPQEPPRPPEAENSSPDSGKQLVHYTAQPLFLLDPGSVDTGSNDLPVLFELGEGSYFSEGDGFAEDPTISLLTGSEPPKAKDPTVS
# How it was run: as §1
# SPIC = biological target: T2, SPIC (Homo sapiens, UniProt Q8N5J4 1-248); details: protein: recombinant; tags: N-terminal GST; dsDNA, one strand shown
# T2 sequence: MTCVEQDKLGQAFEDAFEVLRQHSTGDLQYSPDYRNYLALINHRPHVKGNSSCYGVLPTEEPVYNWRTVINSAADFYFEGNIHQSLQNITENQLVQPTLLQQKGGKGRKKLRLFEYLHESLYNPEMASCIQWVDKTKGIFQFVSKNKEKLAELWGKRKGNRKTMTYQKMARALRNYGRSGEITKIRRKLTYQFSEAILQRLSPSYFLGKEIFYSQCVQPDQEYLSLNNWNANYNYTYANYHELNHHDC
# How it was run: as §1
# ELF4 = ELF4 (Homo sapiens, UniProt Q99607 1-663); details: protein: recombinant; tags: N-terminal GST; dsDNA, one strand shown
# Sequence of ELF4 (Q99607 whole entry): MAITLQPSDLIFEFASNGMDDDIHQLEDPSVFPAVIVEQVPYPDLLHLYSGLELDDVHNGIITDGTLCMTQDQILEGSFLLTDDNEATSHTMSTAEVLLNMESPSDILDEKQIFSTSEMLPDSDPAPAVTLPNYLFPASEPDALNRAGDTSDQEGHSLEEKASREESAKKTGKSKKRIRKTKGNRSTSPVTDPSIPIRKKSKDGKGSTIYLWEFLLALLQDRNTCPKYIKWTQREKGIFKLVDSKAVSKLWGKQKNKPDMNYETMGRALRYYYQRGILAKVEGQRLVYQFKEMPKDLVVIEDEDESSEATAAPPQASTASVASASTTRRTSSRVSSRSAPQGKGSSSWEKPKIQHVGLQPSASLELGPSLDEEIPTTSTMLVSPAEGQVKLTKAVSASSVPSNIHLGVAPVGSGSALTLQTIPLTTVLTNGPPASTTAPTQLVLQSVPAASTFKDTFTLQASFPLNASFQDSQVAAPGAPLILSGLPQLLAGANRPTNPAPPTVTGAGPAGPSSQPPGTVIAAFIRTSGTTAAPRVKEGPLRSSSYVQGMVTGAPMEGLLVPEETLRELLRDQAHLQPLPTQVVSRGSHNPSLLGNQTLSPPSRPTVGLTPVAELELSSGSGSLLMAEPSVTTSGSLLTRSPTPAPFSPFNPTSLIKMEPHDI
# How it was run: as §1
# ELK4 = biological target: T3, ELK4 (Homo sapiens, UniProt P28324-2 1-405); details: protein: recombinant; tags: N-terminal GST; dsDNA, one strand shown
# T3 sequence: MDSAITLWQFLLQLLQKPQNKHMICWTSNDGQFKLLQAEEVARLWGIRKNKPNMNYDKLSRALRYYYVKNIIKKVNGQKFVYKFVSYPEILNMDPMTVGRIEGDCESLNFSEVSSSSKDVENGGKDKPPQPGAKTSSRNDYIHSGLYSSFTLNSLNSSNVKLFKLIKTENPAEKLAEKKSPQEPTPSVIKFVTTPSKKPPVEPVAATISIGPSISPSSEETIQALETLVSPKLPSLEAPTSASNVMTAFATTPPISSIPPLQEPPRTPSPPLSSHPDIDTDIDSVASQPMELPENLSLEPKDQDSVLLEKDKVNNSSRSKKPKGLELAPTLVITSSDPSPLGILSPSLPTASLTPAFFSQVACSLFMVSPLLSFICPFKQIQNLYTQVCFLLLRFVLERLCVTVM
# How it was run: as §1
# ETV2 = biological target: T4, ETV2 (Homo sapiens, UniProt O00321 1-342); details: protein: recombinant; tags: N-terminal GST; dsDNA, one strand shown
# T4 sequence: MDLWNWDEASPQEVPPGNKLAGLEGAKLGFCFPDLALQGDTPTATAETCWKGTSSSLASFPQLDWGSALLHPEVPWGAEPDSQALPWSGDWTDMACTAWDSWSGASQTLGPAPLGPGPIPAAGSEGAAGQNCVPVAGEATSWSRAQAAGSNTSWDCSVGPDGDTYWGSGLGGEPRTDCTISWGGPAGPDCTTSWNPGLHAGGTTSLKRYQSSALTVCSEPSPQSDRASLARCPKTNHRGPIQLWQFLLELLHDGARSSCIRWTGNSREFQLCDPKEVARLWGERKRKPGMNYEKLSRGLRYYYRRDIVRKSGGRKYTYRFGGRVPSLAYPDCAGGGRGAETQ
# How it was run: as §1
# ELF3 = biological target: T5, ELF3 (Homo sapiens, UniProt P78545 1-371); details: protein: recombinant; tags: N-terminal GST; dsDNA, one strand shown
# T5 sequence: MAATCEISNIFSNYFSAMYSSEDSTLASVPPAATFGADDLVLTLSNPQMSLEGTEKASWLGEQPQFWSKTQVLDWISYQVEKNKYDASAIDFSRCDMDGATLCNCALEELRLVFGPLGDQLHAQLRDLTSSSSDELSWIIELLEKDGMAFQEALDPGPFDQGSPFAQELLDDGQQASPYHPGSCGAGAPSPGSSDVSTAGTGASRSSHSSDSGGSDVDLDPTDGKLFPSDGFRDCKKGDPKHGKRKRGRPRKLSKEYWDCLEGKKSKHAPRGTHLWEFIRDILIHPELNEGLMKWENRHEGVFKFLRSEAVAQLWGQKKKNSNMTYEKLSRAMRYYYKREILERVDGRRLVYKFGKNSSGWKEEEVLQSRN
# How it was run: as §1
# CRX = CRX (Homo sapiens, UniProt O43186 1-299); details: protein: recombinant; tags: N-terminal GST; dsDNA, one strand shown
# Sequence of CRX (O43186 whole entry): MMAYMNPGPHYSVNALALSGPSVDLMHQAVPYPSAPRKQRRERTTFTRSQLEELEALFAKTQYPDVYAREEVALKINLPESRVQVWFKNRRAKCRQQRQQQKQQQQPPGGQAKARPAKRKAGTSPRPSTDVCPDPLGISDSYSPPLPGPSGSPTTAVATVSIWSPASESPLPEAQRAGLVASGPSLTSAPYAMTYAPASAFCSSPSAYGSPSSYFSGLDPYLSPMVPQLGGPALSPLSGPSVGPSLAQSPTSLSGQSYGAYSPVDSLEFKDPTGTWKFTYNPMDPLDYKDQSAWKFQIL
# How it was run: as §1
# ETV1 = ETV1 (Homo sapiens, UniProt P50549 1-477); details: protein: recombinant; tags: N-terminal GST; dsDNA, one strand shown
# Sequence of ETV1 (P50549 whole entry): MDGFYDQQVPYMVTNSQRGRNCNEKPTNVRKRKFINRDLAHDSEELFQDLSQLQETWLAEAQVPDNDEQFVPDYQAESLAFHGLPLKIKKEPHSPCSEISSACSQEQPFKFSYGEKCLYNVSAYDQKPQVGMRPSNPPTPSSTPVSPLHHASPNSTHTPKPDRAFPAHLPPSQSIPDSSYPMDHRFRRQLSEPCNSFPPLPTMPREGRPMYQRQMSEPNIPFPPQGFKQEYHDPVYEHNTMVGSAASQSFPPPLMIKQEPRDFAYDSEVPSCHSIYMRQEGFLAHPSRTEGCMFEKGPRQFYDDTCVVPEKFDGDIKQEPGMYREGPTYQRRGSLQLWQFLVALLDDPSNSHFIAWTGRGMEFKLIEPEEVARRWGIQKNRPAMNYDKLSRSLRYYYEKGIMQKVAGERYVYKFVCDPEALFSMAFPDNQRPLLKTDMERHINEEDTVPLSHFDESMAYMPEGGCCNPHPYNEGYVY
# How it was run: as §1
# ERF = biological target: T6, ERF (Homo sapiens, UniProt P50548 1-548); details: protein: recombinant; tags: N-terminal GST; dsDNA, one strand shown
# T6 sequence: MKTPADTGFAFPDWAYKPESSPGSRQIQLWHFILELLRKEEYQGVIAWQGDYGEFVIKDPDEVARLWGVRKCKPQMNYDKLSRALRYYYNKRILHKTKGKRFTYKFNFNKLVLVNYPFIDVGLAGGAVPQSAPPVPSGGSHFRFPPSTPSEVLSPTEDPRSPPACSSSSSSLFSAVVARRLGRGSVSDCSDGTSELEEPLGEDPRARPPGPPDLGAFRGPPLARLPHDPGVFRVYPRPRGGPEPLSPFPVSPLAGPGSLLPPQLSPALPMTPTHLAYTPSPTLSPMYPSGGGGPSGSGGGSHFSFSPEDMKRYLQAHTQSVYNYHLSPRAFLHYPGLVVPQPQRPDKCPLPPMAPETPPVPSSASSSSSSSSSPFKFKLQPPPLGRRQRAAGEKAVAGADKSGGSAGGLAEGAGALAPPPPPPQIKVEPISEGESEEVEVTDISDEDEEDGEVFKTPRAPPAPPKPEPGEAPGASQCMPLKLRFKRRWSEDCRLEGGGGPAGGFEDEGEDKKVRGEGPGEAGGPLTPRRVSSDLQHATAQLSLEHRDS
# How it was run: as §1
# ETV3L = biological target: T7, ETV3L (Homo sapiens, UniProt Q6ZN32 1-361); details: protein: recombinant; tags: N-terminal GST; dsDNA, one strand shown
# T7 sequence: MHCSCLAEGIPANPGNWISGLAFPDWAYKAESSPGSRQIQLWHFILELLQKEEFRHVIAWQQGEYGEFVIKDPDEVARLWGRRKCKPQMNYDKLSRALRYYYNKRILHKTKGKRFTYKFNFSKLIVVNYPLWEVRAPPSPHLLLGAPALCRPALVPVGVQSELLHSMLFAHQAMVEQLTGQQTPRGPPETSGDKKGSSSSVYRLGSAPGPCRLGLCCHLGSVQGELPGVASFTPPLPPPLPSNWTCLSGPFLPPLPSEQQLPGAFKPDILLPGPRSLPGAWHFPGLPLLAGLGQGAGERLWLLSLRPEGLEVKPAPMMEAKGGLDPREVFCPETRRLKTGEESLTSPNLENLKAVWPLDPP
# How it was run: as §1
# ETS2 = biological target: T8, ETS2 (Homo sapiens, UniProt P15036 1-469); details: protein: recombinant; tags: N-terminal GST; dsDNA, one strand shown
# T8 sequence: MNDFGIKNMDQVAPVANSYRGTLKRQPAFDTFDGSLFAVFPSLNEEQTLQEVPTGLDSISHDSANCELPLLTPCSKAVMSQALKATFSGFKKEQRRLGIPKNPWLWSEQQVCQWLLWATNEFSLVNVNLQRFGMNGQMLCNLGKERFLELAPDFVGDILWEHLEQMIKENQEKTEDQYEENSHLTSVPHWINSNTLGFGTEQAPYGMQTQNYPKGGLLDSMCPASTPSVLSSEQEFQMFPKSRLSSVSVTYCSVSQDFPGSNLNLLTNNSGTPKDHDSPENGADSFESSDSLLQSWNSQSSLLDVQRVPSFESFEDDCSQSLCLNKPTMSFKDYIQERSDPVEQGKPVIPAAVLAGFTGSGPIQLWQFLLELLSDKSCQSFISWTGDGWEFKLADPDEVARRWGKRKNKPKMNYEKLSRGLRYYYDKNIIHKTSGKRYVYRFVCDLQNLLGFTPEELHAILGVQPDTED
# How it was run: as §1
# SPDEF = biological target: T9, SPDEF (Homo sapiens, UniProt O95238 1-335); details: protein: recombinant; tags: N-terminal GST; dsDNA, one strand shown
# T9 sequence: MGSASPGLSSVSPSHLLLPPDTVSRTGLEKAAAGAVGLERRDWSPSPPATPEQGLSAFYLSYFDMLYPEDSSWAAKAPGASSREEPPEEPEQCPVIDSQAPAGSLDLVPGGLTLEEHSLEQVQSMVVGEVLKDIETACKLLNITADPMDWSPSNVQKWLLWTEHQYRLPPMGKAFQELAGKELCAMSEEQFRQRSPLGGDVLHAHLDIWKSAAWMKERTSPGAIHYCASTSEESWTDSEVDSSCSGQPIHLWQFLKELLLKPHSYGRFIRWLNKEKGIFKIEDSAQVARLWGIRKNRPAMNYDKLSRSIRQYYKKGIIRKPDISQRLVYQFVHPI
# How it was run: as §1
# ETV7 = biological target: T10, ETV7 (Homo sapiens, UniProt Q9Y603 1-341); details: protein: recombinant; tags: N-terminal GST; dsDNA, one strand shown
# T10 sequence: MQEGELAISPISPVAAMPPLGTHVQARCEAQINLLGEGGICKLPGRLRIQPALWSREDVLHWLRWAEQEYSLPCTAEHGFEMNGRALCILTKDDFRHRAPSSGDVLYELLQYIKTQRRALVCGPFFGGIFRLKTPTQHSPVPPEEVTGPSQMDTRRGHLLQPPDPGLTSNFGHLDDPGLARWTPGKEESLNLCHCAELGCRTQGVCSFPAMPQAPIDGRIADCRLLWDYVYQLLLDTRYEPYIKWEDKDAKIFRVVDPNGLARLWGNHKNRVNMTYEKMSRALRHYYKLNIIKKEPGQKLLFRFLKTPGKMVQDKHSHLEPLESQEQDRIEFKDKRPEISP
# How it was run: as §1
# ELF5 = biological target: T11, ELF5 (Homo sapiens, UniProt Q9UKW6-2 1-255); details: protein: recombinant; tags: N-terminal GST; dsDNA, one strand shown
# T11 sequence: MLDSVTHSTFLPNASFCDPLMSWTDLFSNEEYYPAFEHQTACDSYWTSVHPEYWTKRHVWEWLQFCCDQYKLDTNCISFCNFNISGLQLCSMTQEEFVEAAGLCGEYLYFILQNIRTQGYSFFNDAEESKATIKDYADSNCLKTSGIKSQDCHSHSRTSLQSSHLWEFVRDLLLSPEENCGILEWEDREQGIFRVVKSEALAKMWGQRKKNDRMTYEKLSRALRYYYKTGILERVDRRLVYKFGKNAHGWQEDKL
# How it was run: as §1
# ETV3 = biological target: T12, ETV3 (Homo sapiens, UniProt P41162-2 1-143); details: protein: recombinant; tags: N-terminal GST; dsDNA, one strand shown
# T12 sequence: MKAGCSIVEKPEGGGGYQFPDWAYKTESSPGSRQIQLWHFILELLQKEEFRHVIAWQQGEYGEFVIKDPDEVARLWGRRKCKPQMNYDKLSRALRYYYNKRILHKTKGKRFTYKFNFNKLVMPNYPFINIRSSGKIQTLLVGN
# How it was run: as §1
# ETV6 = ETV6 (Homo sapiens, UniProt P41212 1-452); details: protein: recombinant; tags: N-terminal GST; dsDNA, one strand shown
# Sequence of ETV6 (P41212 whole entry): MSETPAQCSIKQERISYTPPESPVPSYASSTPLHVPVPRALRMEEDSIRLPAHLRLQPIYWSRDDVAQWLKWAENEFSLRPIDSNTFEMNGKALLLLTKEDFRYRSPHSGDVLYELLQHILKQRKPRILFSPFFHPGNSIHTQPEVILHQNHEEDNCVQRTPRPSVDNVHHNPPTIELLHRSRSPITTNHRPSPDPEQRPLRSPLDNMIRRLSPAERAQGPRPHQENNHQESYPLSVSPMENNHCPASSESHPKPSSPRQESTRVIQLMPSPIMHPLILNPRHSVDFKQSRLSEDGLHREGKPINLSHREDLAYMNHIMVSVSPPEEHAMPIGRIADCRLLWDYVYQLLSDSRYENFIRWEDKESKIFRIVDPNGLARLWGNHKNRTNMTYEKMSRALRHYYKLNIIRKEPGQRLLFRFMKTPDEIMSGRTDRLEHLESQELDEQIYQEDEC
# How it was run: as §1
sequence,measurement,setting,value
TGACAA,binding signal,FEV,"1.22 fold enrichment (6-mer frequency, TF over GST control)"
same,binding signal,ETV5,"1.22 fold enrichment (6-mer frequency, TF over GST control)"
same,binding signal,HSF1,"1.06 fold enrichment (6-mer frequency, TF over GST control)"
same,binding signal,SPIC,"1.11 fold enrichment (6-mer frequency, TF over GST control)"
same,binding signal,ELF4,"1.26 fold enrichment (6-mer frequency, TF over GST control)"
same,binding signal,ELK4,"1.2 fold enrichment (6-mer frequency, TF over GST control)"
same,binding signal,ETV2,"1.14 fold enrichment (6-mer frequency, TF over GST control)"
same,binding signal,ELF3,"1.3 fold enrichment (6-mer frequency, TF over GST control)"
same,binding signal,CRX,"1.05 fold enrichment (6-mer frequency, TF over GST control)"
same,binding signal,ETV1,"1.25 fold enrichment (6-mer frequency, TF over GST control)"
same,binding signal,ERF,"1.23 fold enrichment (6-mer frequency, TF over GST control)"
same,binding signal,ETV3L,"1.34 fold enrichment (6-mer frequency, TF over GST control)"
same,binding signal,ETS2,"1.27 fold enrichment (6-mer frequency, TF over GST control)"
same,binding signal,SPDEF,"1.21 fold enrichment (6-mer frequency, TF over GST control)"
same,binding signal,ETV7,"1.31 fold enrichment (6-mer frequency, TF over GST control)"
same,binding signal,ELF5,"1.23 fold enrichment (6-mer frequency, TF over GST control)"
same,binding signal,ETV3,"1.26 fold enrichment (6-mer frequency, TF over GST control)"
same,binding signal,ETV6,"1.23 fold enrichment (6-mer frequency, TF over GST control)"
